From PubChem BioAssay (NCATS)
Inconclusive results are not listed. Calls of active or inactive are those of the source. Calls follow the shape of the dose curve; as a rule, active = well fitted curve in the direction sought with a large enough effect; inconclusive = small, poorly fitted or top-dose-only effect, or another doubt; inactive = no such curve, though single readings can be large; an effect the other way counts as inactive or inconclusive.

Key:
[1] = Cellular Toxicity (caspase-3) Mesangial (AID 660); details: mesangial cells, normalized: DMSO 0%, 100 µM tamoxifen 100%; at 91.7 µM (top of the series);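 also: combined caspase 3 and 7 activity read by Caspase-Glo luminescence; cells exposed to compound for 16 h before the caspase read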
Outline: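 Concentration-response qHTS: compound-induced rise in caspase 3/7 luminescence in human mesangial cells after 16 h, normalized to DMSO and 100 uM tamoxifen controls.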

[2] = Cellular Toxicity (caspase-3) SK-N-SH (AID 661);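 also: 0% = DMSO basal and 100% = 10 µM staurosporine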
Outline: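 Caspase 3/7 activation is measured as a luminescence increase from aminoluciferin released by substrate cleavage in SK-N-SH cells after 16 hr compound treatment; values are AC50 from concentration-response curves.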

[3] = Cellular Toxicity (caspase-3) H-4-II-E (AID 663); details: H-4-II-E rat hepatoma, scaled: DMSO 0%, 100 µM tamoxifen 100%; at 92.2 µM (top of the series);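 also: cells exposed to compound for 16 hr before readout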
Outline: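 Apoptosis induction is scored as increased luminescence from caspase 3/7 substrate cleavage in rat hepatoma H-4-II-E cells exposed to compound for 16 hr. Activity is scaled between DMSO and 100 uM tamoxifen.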

[4] = Cellular Toxicity (caspase-3) Hek293 (AID 664); details: HEK293 caspase-3 activation, DMSO = 0%, 100 µM tamoxifen = 100%; at 92.2 µM (top of the series);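 also: cells exposed to compound for 16 h at 37 °C before readout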
Outline: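 Activation of caspase-3/7 is measured as increased luminescence from cleaved peptide-aminoluciferin substrate in HEK293 cells treated 16 hours at 37 °C. AC50 values come from Hill-equation fits of concentration-response data.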

[5] = Cellular Toxicity (caspase-3) N2a (AID 665);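 also: compound exposure lasted 16 h at 37 °C before readout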
Outline: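 Plated mouse neuroblastoma N2a cells received titrated compounds for 16 h in complete medium. Caspase activity was then detected with a peptide-aminoluciferin luminescent reagent.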

[6] = Cellular Toxicity (caspase-3) NIH 3T3 (AID 666);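 also: 0% = DMSO basal and 100% = 100 µM tamoxifen stimulation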
Outline: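 Concentration-response qHTS in NIH 3T3 mouse fibroblasts scores caspase-3/7 activation as rising luminescence after 16 hr compound exposure. Signals are scaled between DMSO-only and 100 uM tamoxifen.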

[7] = Cellular Toxicity (caspase-3) Renal Proximal Tubule (AID 667); details: Potency: caspase-3 activation;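 also: cells exposed to compound for 16 hours at 37 °C before detection; 0% = DMSO basal and 100% = 10 µM staurosporine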
Outline: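 Luminescent caspase 3/7 signal from peptide-aminoluciferin cleavage measures apoptosis in freshly isolated rat kidney proximal tubule cells after 16 h compound exposure. Concentration-response data are normalized to DMSO and 10 uM staurosporine, and AC50 values come from Hill equation fits.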

[8] = biological target: Cytochrome P450 3A4 (Homo sapiens) (UniProt P08684); assay: qHTS Assay for Inhibitors and Substrates of Cytochrome P450 3A4 (AID 884); also: % is scaled to controls: 0 for no effect and ±100 for the full control effect; nearly all actives have a fitted effect of over 50% in size
Sequence of Cytochrome P450 3A4 (Homo sapiens) (P08684 whole entry, looked up): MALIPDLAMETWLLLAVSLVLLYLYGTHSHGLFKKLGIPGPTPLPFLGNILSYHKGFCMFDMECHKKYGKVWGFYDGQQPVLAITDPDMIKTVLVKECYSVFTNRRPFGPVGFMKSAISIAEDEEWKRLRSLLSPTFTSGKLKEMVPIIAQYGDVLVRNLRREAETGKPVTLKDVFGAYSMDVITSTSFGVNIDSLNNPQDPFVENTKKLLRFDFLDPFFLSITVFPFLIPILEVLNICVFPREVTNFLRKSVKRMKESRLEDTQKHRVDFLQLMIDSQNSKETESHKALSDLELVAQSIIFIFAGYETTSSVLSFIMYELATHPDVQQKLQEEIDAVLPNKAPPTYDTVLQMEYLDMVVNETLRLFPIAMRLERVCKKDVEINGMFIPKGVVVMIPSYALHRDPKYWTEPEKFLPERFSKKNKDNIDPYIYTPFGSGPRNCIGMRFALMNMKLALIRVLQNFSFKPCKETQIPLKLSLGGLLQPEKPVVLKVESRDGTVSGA
Outline: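 20 nM human CYP3A4 with 25 uM Luciferin-PPXE (at KM) in 200 mM KPO4, preincubated 10 min with compound; NADPH regeneration started a 60 min RT reaction. Luciferin detected by luminescence, normalized to 57 uM ketoconazole as full inhibition.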

[9] = Cell Viability - LYMP2-001 (AID 921);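 also: 0% = DMSO only and full inhibition = tetraoctylammonium bromide control wells; nearly all actives have a fitted effect of over 70% in size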
Outline: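 CellTiter-Glo luminescence (intracellular ATP) after 24 hr compound exposure at 37 C, 2500 lymphoblastoid cells/well in complete medium. AC50 fitted with standard Hill equation; tetraoctylammonium bromide positive control.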

[10] = MultiTox-Fluor Cytotoxicity Assay - LYMP1-001 - Dead Cells (AID 946)
Outline: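 Seed 2500 LYMP1-001 cells/well, incubate 5 hr at 37 C; add compound, 16 hr at 37 C; add MultiTox-Fluor reagent, 60 min RT; read dead-cell fluorescence Ex/Em=485/520. Normalize to DMSO and 15 uM tetraoctylammonium bromide.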

[11] = MultiTox-Fluor Cytotoxicity Assay - LYMP1-001 - Live Cells (AID 947);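 also: 0% = DMSO only and full inhibition = tetraoctylammonium bromide control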
[12] = Cell Viability - LYMP1-002 - Assay at 16 hr (AID 948);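 also: 0% = DMSO alone and full effect = 92 µM tetraoctylammonium bromide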
Outline: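 LYMP1-002 human lymphoblastoid cells, 2500/well; 5 hr 37 C; cpd 16 hr 37 C; CellTiter-Glo 30 min RT; luminescence (ATP). Concentration-response, Hill-fit AC50. Pos ctrl tetraoctylammonium bromide.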

[13] = MultiTox-Fluor Cytotoxicity Assay - LYMP1-002 - Live Cells (AID 955); also: % is scaled to controls: 0 for no effect and ±100 for the full control effect
Outline: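 Cytotoxicity in the human lymphoblastoid line LYMP1-002 is measured as loss of live-cell protease activity after 16 h treatment in complete culture medium. AC50 is derived from Hill-equation fits of qHTS concentration-response data.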

[14] = MultiTox-Fluor Cytotoxicity Assay - LYMP1-003 - Dead Cells (AID 961);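 also: cells exposed to compound for 16 h at 37 °C; nearly all actives have a fitted effect of over 70% in size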
Outline: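 LYMP1-003 lymphoblastoid, 2500 cells/well, 5 hr settle then 16 hr cpd at 37 C; MultiTox-Fluor reagent 60 min RT; Ex/Em 485/520 dead-cell signal; norm. DMSO = 0%, 15 uM tetraoctylammonium bromide = 100%; Hill AC50.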

[15] = MultiTox-Fluor Cytotoxicity Assay - LYMP1-003 - Live Cells (AID 962);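 also: cells exposed to compound for 16 hours at 37 °C; 0% = DMSO only and full loss = 92 µM tetraoctylammonium bromide; cytotoxic hits lower the live-cell protease signal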
Outline: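 Cells plated at 2500 per well and incubated 5 hr; compounds added and incubated 16 hr at 37 C; MultiTox-Fluor reagent added for 60 min at room temperature; fluorescence of liberated AFC measured at 405/510 nm.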

[16] = Cell Viability - LYMP1-003 - Assay at 24 hr (AID 963);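 also: plate controls were DMSO only for no effect and tetraoctylammonium bromide positive control for full effect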
Outline: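 Acute toxicity in LYMP1-003 lymphoblastoid cells: 24 hr compound treatment at 37 C, ATP measured with CellTiter-Glo after 30 min at room temperature. AC50 derived by fitting the Hill equation to qHTS titrations.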

[17] = Cell Viability - LYMP1-003 - Assay at 40 hr (AID 964); also: % is scaled to controls: 0 for no effect and ±100 for the full control effect; nearly all actives have a fitted effect of over 60% in size
Outline: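 This qHTS cytotoxicity screen treats human lymphoblastoid cells (LYMP1-003) with compounds for 40 hr and quantifies cellular ATP via luciferase luminescence.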

[18] = Cell Viability - LYMP2-003 (AID 965);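 also: cells exposed to compounds for 24 h before reading; 0% = DMSO only and full effect = 92 µM tetraoctylammonium bromide; nearly all actives have a fitted effect of over 50% in size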
Outline: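 CellTiter-Glo luminescence (cellular ATP) after 24 h compound exposure at 37 C in complete medium; 2500 cells/well, 5 h settling beforehand. Concentration-response fitted to standard Hill equation for AC50. Tetraoctylammonium bromide served as positive control.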

[19] = MultiTox-Fluor Cytotoxicity Assay - LYMP1-002 - Dead Cells (AID 960);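 also: cells exposed to compound for 16 h at 37 °C; nearly all actives have a fitted effect of over 60% in size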
Outline: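 Acute cytotoxicity in a human lymphoblastoid line is scored as rising dead-cell protease signal after 16 hr exposure at 37 C, measured fluorometrically (485/520).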

COc1ccc(OC)cc1
inactive: caspase-3 activation [1] 0.503% | outcome [2] | caspase-3 activation [3] -0.441% | caspase-3 activation [4] 0.282% | outcome [5] | outcome [6] | Potency [7] | Potency [8] | Potency [9] | outcome [10] | outcome [11] | outcome [12] | outcome [13] | Potency [14] | Potency [15] | Potency [16] | Potency [17] | Potency [18]

c1ccc(Nc2ccccc2)cc1
inactive: caspase-3 activation [1] -0.717% | outcome [2] | caspase-3 activation [3] 0.361% | caspase-3 activation [4] -0.415% | outcome [5] | outcome [6] | Potency [7] | Potency [8] | Potency [9] | outcome [10] | outcome [11] | outcome [12] | outcome [19] | Potency [14] | Potency [15] | Potency [16] | Potency [17] | Potency [18]

c1ccsc1
inactive: caspase-3 activation [1] -0.223% | outcome [2] | caspase-3 activation [3] 0.78% | caspase-3 activation [4] -0.842% | outcome [5] | outcome [6] | Potency [7] | Potency [8] | Potency [9] | outcome [10] | outcome [11] | outcome [12] | outcome [13] | Potency [14] | Potency [15] | Potency [16] | Potency [17] | Potency [18]

CCCOCC(C)OCC(C)O (stereo unspecified)
inactive: caspase-3 activation [1] -0.26% | outcome [2] | caspase-3 activation [3] -0.229% | caspase-3 activation [4] 0.323% | outcome [5] | outcome [6] | Potency [7] | Potency [8] | Potency [9] | outcome [10] | outcome [11] | outcome [12] | outcome [13] | Potency [14] | Potency [15] | Potency [16] | Potency [18]

CC=O
inactive: caspase-3 activation [1] 1.5% | outcome [2] | caspase-3 activation [3] 1.97% | caspase-3 activation [4] 2.27% | outcome [5] | outcome [6] | Potency [7] | Potency [8] | Potency [9] | outcome [10] | outcome [11] | outcome [12] | outcome [19] | Potency [14] | Potency [15] | Potency [16] | Potency [17] | Potency [18]

CCCCCCCCN
inactive: caspase-3 activation [1] -0.125% | outcome [2] | caspase-3 activation [3] 0.977% | caspase-3 activation [4] 0.408% | outcome [5] | outcome [6] | Potency [7] | Potency [8] | Potency [9] | outcome [10] | outcome [11] | outcome [12] | outcome [19] | Potency [14] | Potency [15] | Potency [16] | Potency [17] | Potency [18]

CCCCCCCCC/C=C/CC1CC(=O)OC1=O (stereo unspecified)
inactive: caspase-3 activation [1] 0.816% | outcome [2] | caspase-3 activation [3] 1.69% | caspase-3 activation [4] 5.74% | outcome [5] | outcome [6] | Potency [7] | Potency [8] | Potency [9] | outcome [10] | outcome [11] | outcome [12] | outcome [13] | Potency [14] | Potency [15] | Potency [16] | Potency [17] | Potency [18]

Cc1cccc(Br)c1
inactive: caspase-3 activation [1] -0.167% | outcome [2] | caspase-3 activation [3] 0.836% | caspase-3 activation [4] -1.49% | outcome [5] | outcome [6] | Potency [7] | Potency [8] | Potency [9] | outcome [10] | outcome [11] | outcome [12] | outcome [13] | Potency [14] | Potency [15] | Potency [16] | Potency [17] | Potency [18]

CC(C)=CCl
inactive: caspase-3 activation [1] 0.522% | outcome [2] | caspase-3 activation [3] -0.24% | caspase-3 activation [4] 1.55% | outcome [5] | outcome [6] | Potency [7] | Potency [8] | Potency [9] | outcome [10] | outcome [11] | outcome [12] | outcome [13] | Potency [14] | Potency [15] | Potency [16] | Potency [17] | Potency [18]

CCCCCCCCCCCCOCC1CO1 (stereo unspecified)
inactive: caspase-3 activation [1] 1.85% | outcome [2] | caspase-3 activation [3] 3.02% | caspase-3 activation [4] 2.47% | outcome [5] | outcome [6] | Potency [7] | Potency [8] | Potency [9] | outcome [10] | outcome [11] | outcome [12] | outcome [19] | Potency [14] | Potency [15] | Potency [16] | Potency [17] | Potency [18]

CC/C=C1/OC(=O)c2ccccc21
inactive: caspase-3 activation [1] 0.157% | outcome [2] | caspase-3 activation [3] 0.49% | caspase-3 activation [4] 1.13% | outcome [5] | outcome [6] | Potency [7] | Potency [8] | Potency [9] | outcome [10] | outcome [11] | outcome [12] | outcome [19] | Potency [14] | Potency [15] | Potency [16] | Potency [17] | Potency [18]

O=C(O)CN(CC(=O)O)CC(=O)O
inactive: caspase-3 activation [1] 1.04% | outcome [2] | caspase-3 activation [3] 2.27% | caspase-3 activation [4] 0.365% | outcome [5] | outcome [6] | Potency [7] | Potency [8] | Potency [9] | outcome [10] | outcome [11] | outcome [12] | outcome [13] | Potency [14] | Potency [15] | Potency [16] | Potency [17] | Potency [18]

Nc1cc(S(=O)(=O)O)ccc1O
inactive: caspase-3 activation [1] 0.554% | outcome [2] | caspase-3 activation [3] -0.224% | caspase-3 activation [4] -0.175% | outcome [5] | outcome [6] | Potency [7] | Potency [8] | Potency [9] | outcome [10] | outcome [11] | outcome [12] | outcome [19] | Potency [14] | Potency [15] | Potency [16] | Potency [17] | Potency [18]

CC(C)N=C=NC(C)C
inactive: caspase-3 activation [1] -0.478% | outcome [2] | caspase-3 activation [3] 2.29% | caspase-3 activation [4] -0.83% | outcome [5] | outcome [6] | Potency [7] | Potency [8] | Potency [9] | outcome [10] | outcome [11] | outcome [12] | outcome [13] | Potency [14] | Potency [15] | Potency [16] | Potency [17] | Potency [18]

CCCC(Cl)CCCC(Cl)CCC(Cl)CCC(Cl)CCC(Cl)CCCC(Cl)CCC (stereo unspecified)
inactive: caspase-3 activation [1] 1.24% | outcome [2] | caspase-3 activation [3] 0.272% | caspase-3 activation [4] -1.03% | outcome [5] | outcome [6] | Potency [7] | Potency [8] | Potency [9] | outcome [10] | outcome [11] | outcome [12] | outcome [13] | Potency [14] | Potency [15] | Potency [16] | Potency [17] | Potency [18]

CCCCCCO
inactive: caspase-3 activation [1] 0.267% | outcome [2] | caspase-3 activation [3] 0.291% | caspase-3 activation [4] 0.42% | outcome [5] | outcome [6] | Potency [7] | Potency [8] | Potency [9] | outcome [10] | outcome [11] | outcome [12] | outcome [13] | Potency [14] | Potency [16] | Potency [18]

Cc1ccccc1Br
inactive: caspase-3 activation [1] -0.877% | outcome [2] | caspase-3 activation [3] 0.309% | caspase-3 activation [4] -0.786% | outcome [5] | outcome [6] | Potency [7] | Potency [8] | Potency [9] | outcome [10] | outcome [11] | outcome [12] | outcome [13] | Potency [14] | Potency [15] | Potency [16] | Potency [17] | Potency [18]

O=C1OC(=O)c2c(Cl)c(Cl)c(Cl)c(Cl)c21
inactive: caspase-3 activation [1] -0.0678% | outcome [2] | caspase-3 activation [3] -0.63% | caspase-3 activation [4] 1.4% | outcome [5] | outcome [6] | Potency [7] | Potency [8] | Potency [9] | outcome [10] | outcome [11] | outcome [12] | outcome [13] | Potency [14] | Potency [15] | Potency [16] | Potency [17] | Potency [18]
